# Experimental data as given in PMC4336329 (PLoS ONE, 2015).
# Screen size: about 310,000 compounds; about 14,000 (4.5%) showed an effect of 50% or more. Effects have a minus sign here. The entries come from a sample that favours strong results as a whole.
# Biological target: human ether-à-go-go-related gene (hERG) potassium channel (human, UniProt Q12809)
# Assay: primary screen, population patch clamp on CHO cells stably expressing hERG; higher = less effect of the substance
# 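Further: peak tail current of the secondary pulse compared with the same well before compound.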
# Sequence of human ether-à-go-go-related gene (hERG) potassium channel (Q12809 whole entry, looked up): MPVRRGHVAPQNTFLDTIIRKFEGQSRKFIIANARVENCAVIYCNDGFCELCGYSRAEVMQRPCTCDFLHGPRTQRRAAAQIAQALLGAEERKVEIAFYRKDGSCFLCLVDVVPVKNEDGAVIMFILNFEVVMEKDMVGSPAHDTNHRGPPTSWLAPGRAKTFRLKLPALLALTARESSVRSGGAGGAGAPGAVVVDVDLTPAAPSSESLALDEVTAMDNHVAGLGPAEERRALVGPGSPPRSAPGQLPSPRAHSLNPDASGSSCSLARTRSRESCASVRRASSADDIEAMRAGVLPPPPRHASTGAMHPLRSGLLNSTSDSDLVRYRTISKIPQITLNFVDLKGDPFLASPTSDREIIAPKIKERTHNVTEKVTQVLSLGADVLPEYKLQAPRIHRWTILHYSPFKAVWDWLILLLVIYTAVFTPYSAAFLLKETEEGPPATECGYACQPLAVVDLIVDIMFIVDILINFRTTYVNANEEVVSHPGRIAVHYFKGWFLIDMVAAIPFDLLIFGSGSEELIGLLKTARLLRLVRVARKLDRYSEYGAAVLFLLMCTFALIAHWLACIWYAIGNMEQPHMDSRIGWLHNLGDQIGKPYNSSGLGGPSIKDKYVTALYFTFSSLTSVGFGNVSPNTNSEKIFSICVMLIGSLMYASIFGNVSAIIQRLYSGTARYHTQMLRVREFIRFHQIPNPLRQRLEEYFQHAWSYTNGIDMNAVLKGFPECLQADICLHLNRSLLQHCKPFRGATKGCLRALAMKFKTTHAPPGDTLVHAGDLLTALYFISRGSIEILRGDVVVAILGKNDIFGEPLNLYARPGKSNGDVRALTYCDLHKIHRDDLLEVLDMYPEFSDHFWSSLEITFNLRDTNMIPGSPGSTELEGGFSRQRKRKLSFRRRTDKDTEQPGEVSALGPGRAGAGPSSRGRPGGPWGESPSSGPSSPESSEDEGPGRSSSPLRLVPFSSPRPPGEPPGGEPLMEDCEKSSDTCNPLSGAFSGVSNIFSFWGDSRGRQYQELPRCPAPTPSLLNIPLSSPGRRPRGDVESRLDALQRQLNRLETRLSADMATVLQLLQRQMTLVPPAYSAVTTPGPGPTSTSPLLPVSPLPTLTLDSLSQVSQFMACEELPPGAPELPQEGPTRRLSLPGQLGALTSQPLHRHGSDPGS
row,Structure (SMILES),"hERG current change (%, negative = inhibition) at 10uM"
1,Cc1ccc(S(=O)(=O)N2CCN(S(=O)(=O)N3CCCCC3)CC2)c(C)c1,-6.97%
2,Cn1nccc1C(=O)N(CCN1CCCCC1)CC1CCCN(C2CCCC2)C1 (stereo not shown),-2.29%
3,Cc1c(C(=O)Nc2ccc(F)cc2)sc2ncn(CC(=O)N3CCCCC3)c(=O)c12,1.43%
4,CCCN1CCN(C(=O)CCc2nnc3ccc(N4CCN(c5cccc(OC)c5)CC4)nn23)CC1,-54.9%
5,CCCN1CCN(c2ccc([N+](=O)[O-])cc2C#N)CC1,-72%
6,Cc1ccc(CCSCC(=O)O)cn1,18.9%
7,CCOc1ccc(CNCCc2ccc3c(c2)OCO3)cc1,-77.2%
8,COC(CN1CCc2c(C)nc3c(C#N)cnn3c21)OC,5.84%
9,CC(C(=O)OCC(=O)c1ccc(F)cc1)N1C(=O)C2C3C=CC(C3)C2C1=O (stereo not shown),-15.4%
10,O=C(CC1SC(N2CCCC2)=NC1=O)Nc1ccc(C(=O)N2CCCC(C(F)(F)F)C2)cc1 (stereo not shown),18.8%
11,CCCCC(CC)C(=O)Nc1ccc(C#N)cc1 (stereo not shown),-52.5%
12,CC1CCCN(c2nc3c(c(=O)n(C)c(=O)n3C)n2Cc2ccccc2)C1 (stereo not shown),-40.9%
13,Cn1c(=O)c2c(nc(SCCN3CCOCC3)n2Cc2ccc(F)cc2)n(C)c1=O,-56%
14,Clc1ccc(-n2ncc3c(NCCN4CCOCC4)ncnc32)cc1,-34.7%
15,O=C(COC(=O)/C=C/c1ccc([N+](=O)[O-])cc1)NCc1ccccc1,2.07%
16,Fc1ccc2c(c1)Sc1ccc(Cl)cc1CC2N1CCN(CCC2OCCO2)CC1 (stereo not shown),-8.68%
17,CC1(C)CC(O)C(C)(C)N1O (stereo not shown),3.9%
18,CCCCCCNC(=O)N[C@@H](C(=O)NCCC[C@H]1CN2C(=NC[C@@H]2Cc2ccccc2)N1CCc1cccc(OC)c1)C(C)C,-18.7%
19,Cn1cc(CN2CCC(n3nccc3NC(=O)CCOc3ccccc3)CC2)cn1,17.1%
20,CCC(C)c1ccc(OCc2ccc(C(=O)OC)o2)cc1 (stereo not shown),-12.8%
21,Cc1c(C=O)n(C)n(-c2ccccc2)c1=O,11.5%

row,Structure (SMILES),"hERG current change (%, negative = inhibition) at 10uM"
1,Cl.Clc1cccc(CN2C3=NCCCN3c3ccccc32)c1,-75.4%
2,O=C(Nc1ccccc1)N1CCCN(c2nccc(C(F)(F)F)n2)CC1,-5.36%
3,Cc1cccc(OCC(O)CNC(=O)c2ccccc2C(=O)O)c1 (stereo not shown),-21.2%
4,COC(=O)c1ccc(C(=O)OC)c(NS(C)(=O)=O)c1,-1.73%
5,Cc1ccc(Nc2nc(N)nc(CSc3nnnn3-c3ccccc3)n2)cc1,4.49%
6,O=C(CCn1c(=O)oc2ccccc21)N1CCN(c2ccc(F)cc2)CC1,-58%
7,COc1ccc(-n2c(NCCN(C)C)nc3sc4c(c3c2=O)CCCCC4)cc1,-72.7%
8,CCOC(=O)c1ccc(N2C(=O)c3n[nH]c(C)c3C2c2cccnc2)cc1 (stereo not shown),-17.2%
9,Cc1ccc(C(=O)Nc2cc3c(oc2=O)CCCC3=O)cc1,-2.47%
10,Cc1nc2ccccc2c(=O)n1/N=C/c1ccccc1Cl,12.8%
11,CCn1c(SCC(=O)Nc2cc(C)c(Cl)cc2OC)nnc1-c1ccco1,-4.93%
12,COc1ccc2c(C)c(CC(=O)N3C[C@H]4C[C@@H](C3)c3cccc(=O)n3C4)c(=O)oc2c1OC,-1.03%
13,O=S(=O)(/C=C/c1ccccc1)N1CCN(c2ccccc2)CC1,-2.08%
14,O=C(c1cccn2c(=O)c3cc(Cl)ccc3nc12)N1CCN(Cc2ccc3c(c2)OCO3)CC1,-75.2%
15,COc1cccc(C(C(=O)NC2CCCC2)N(Cc2cccnc2)C(=O)Cc2cccs2)c1 (stereo not shown),-5.67%
16,CN(CCNC(=O)C1CCC(=O)N(Cc2cccc(F)c2)C1)CCc1ccccc1 (stereo not shown),-46.3%
17,COc1ccc(C(C(=O)NC2CCCC2)N(C(=O)c2snc(-c3ccc(F)cc3)c2N)c2ccc(F)cc2)cc1 (stereo not shown),1.29%
18,COc1ccc(C(C)NC(=S)NCc2ccc(F)cc2)cc1 (stereo not shown),0.1%
19,CC(CCC(=O)Nc1nncs1)C(=O)O (stereo not shown),-6.61%
20,CCOC(=O)c1c(CN(C)C)n(-c2ccccc2)c2cc(Br)c(O)cc12.Cl,-75.8%
21,COCCC(=O)N1CCCC(CCC(=O)NCc2ccc(F)c(F)c2)C1 (stereo not shown),22.8%

row,Structure (SMILES),"hERG current change (%, negative = inhibition) at 10uM"
1,COc1cc2c(cc1OC)-c1c(OC)c(OC)c(OC)c3ccnc(c13)C2=O,-53.8%
2,COCCCNC(=O)CN1CCN(Cc2ccc(Cl)cc2)C1=O,1.74%
3,Fc1ccc(NC(=S)Nc2ccccc2OC(F)F)cc1Cl,9.18%
4,Cc1ccc(C)c(N2CCN(CCCc3ccccc3)CC2)c1,-59.9%
5,Cc1ccc(S(=O)(=O)N2CCC(C(=O)NN3CCCCC3)CC2)cc1,4.16%
6,CCOc1ccc(Cl)cc1S(=O)(=O)N1CCCC1,-6.06%
7,Cc1cc(C)c(OCCCCN(C)C)c(Br)c1.O=C(O)C(=O)O,-41.5%
8,CNS(=O)(=O)c1cc(O)c2c(S(=O)(=O)NC)cccc2c1,11%
9,O=C(Nc1ccccc1C(F)(F)F)N1CCN(C(c2ccccc2)c2ccccc2)CC1,15.5%
10,CC(=O)c1ccc(Nc2nc(C)cc(C)n2)cc1,4.62%
11,CCCCc1ccc(NC(=O)OC)cc1,-9.08%
12,Clc1ccccc1CN1CCN(c2ccccc2Cl)CC1,16%
13,CC(C)Oc1cccc(C(=O)C2CCCN(Cc3cnn(C(C)C)c3)C2)c1 (stereo not shown),-36.3%
14,Cc1ccc(S(=O)(=O)C(C#N)c2nc3ccccc3nc2OC(C)C)cc1 (stereo not shown),-5.65%
15,COc1ccc(N2CCN(CCNC(=O)CCN3C(=O)COc4ccccc43)CC2)cc1,-47%
16,CCS(=O)(=O)N1CCN(C2CCC(c3ccccc3)CC2)CC1.O=C(O)C(=O)O (stereo not shown),-17.2%
17,Cc1cc(NC(=O)CN2C(=O)NC(C)(c3ccc(Cl)cc3)C2=O)no1 (stereo not shown),39.2%
18,CCOC(=O)c1cnn(-c2ccccc2)c1-n1cccc1,-8.27%
19,Cc1ccc(-c2nc(C#N)c(N3CCC(C(N)=O)CC3)o2)cc1,-23.7%
